In PubChem BioAssay (NCATS):
“And” between values parts separate entries of the source, which are not always exact repeats. Equal values may be shown once. Inconclusive results are not listed. Where a structure was tested more than once in an assay, its records may differ in their call. The source made the active and inactive calls. The call rests on the fitted dose curve; in most records, active means well fitted curve in the direction sought with a large enough effect; inconclusive means small, poorly fitted or top-dose-only effect, or another doubt; inactive means no such curve, though single readings can be large; an effect the other way counts as inactive or inconclusive.

Columns and labels:
NIH3T3 = experiment: qHTS assay to identify novel small-molecules to repurpose for Merkel cell carcinoma treatment (AID 1296009); settings: MCC and control cell lines, CellTiter-Glo viability, 72 h; at 44.8 µM (top of the series) unless noted; further: nearly all actives have a fitted effect of over 60% in size
Procedure, shortened: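 Cell viability, measured as CellTiter-Glo luminescence, was normalized between DMSO and no-cell wells. The cells had been exposed to 8- or 11-point compound dilutions for 72 hr at 37 degree celsius.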

C33A = experiment: Primary qHTS to identify gynecologic anti-cancer compounds using libraries of approved drugs and bioactive compounds (AID 1345084); settings: Gynecologic cancer cell panel viability, ATPlite luminescence, 48 h; series mostly up to 57.5 µM; further: nearly all actives have a fitted effect of over 55% in size; further: potency means the concentration at half of the fitted maximal effect
Procedure, shortened: (§1)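 Measured: luminescence after ATPlite addition (15 min, RT). Exposure: 48 h, 37 C, 5% CO2.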

CAOV3 = experiment: as above; settings: Gynecologic cancer cell panel viability, ATPlite luminescence, 48 h; series mostly up to 57.5 µM
Procedure, shortened: as §1

CASKI = experiment: as above; settings: Gynecologic cancer cell panel viability, ATPlite luminescence, 48 h; series mostly up to 57.5 µM
Procedure, shortened: as §1

Es-2 = experiment: as above; settings: Gynecologic cancer cell panel viability, ATPlite luminescence, 48 h; series mostly up to 57.5 µM
Procedure, shortened: as §1

HeLa = experiment: as above; settings: Gynecologic cancer cell panel viability, ATPlite luminescence, 48 h; series mostly up to 57.5 µM
Procedure, shortened: as §1

Hek293T = experiment: as above; settings: Gynecologic cancer cell panel viability, ATPlite luminescence, 48 h, control line for the selectivity index; series mostly up to 57.5 µM
Procedure, shortened: as §1

JEG-3 = experiment: as above; settings: Gynecologic cancer cell panel viability, ATPlite luminescence, 48 h; series mostly up to 57.5 µM
Procedure, shortened: as §1

OV90 = experiment: as above; settings: Gynecologic cancer cell panel viability, ATPlite luminescence, 48 h; series mostly up to 57.5 µM
Procedure, shortened: as §1

PA-1 = experiment: as above; settings: Gynecologic cancer cell panel viability, ATPlite luminescence, 48 h; series mostly up to 57.5 µM
Procedure, shortened: as §1

SKOV3 = experiment: as above; settings: Gynecologic cancer cell panel viability, ATPlite luminescence, 48 h; series mostly up to 57.5 µM
Procedure, shortened: as §1

Tov-21-G = experiment: as above; settings: Gynecologic cancer cell panel viability, ATPlite luminescence, 48 h; series mostly up to 57.5 µM
Procedure, shortened: as §1

Tov112D = experiment: as above; settings: Gynecologic cancer cell panel viability, ATPlite luminescence, 48 h; series mostly up to 57.5 µM
Procedure, shortened: as §1

[1] = Drug repurposing screens with cells derived from glioblastoma tumor samples (AID 1345199); settings: GBM patient neurospheres viability, ATP luminescence, 48 h; further: nearly all actives have a fitted effect of over 40% in size; further: potency means the concentration at half of the fitted maximal effect; on activity, negative = cell killing: on the % scale 0 is the no-effect control and ±100 the full control effect
Procedure, shortened: (§2)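 Primary testing used CD133+ neurospheres from four GBM patients, seven concentrations, 48 h exposure and ATP-based viability; confirmation added three slower-growing patient lines.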

astro = experiment: as above; settings: viability, ATP luminescence, 48 h; series mostly up to 45.9 µM
Procedure, shortened: as §2

[2] = qHTS assay to identify inhibitors of the type 1 interferon - major histocompatibility complex class I in skeletal muscle: Counter screen cell viability and HiBit confirmation (AID 1347412); settings: iHSKM muscle cells + IFN-b, HiBiT or CellTiter-Glo, 24 h; for activity change, negative = inhibition: at 45.9 µM (top of the series); further: potency means the concentration at half of the fitted maximal effect; on activity change, negative = inhibition: on the % scale 0 is the no-effect control and ±100 the full control effect; on all read-outs here: nearly all actives have a fitted effect of over 60% in size
Procedure, shortened: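 HLA-B*08:01–HiBiT knock-in immortalized human myoblasts (C25cl48) stimulated with 4.0 ng/ml human IFN-beta and dosed with compound in a 12-point 1:3 titration (top final 46 uM). After 24 hrs at 37 C, HiBiT lytic luminescence or CellTiter Glo ATP read out.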

[3] = at 45.9 µM (top of the series), tumour line B
[4] = at 45.9 µM (top of the series), tumour line D
[5] = at 46.1 µM (top of the series), tumour line C
[6] = at 46 µM (top of the series), tumour line A

CC(=O)O[C@H]1C[C@@]2(C)[C@@H](C[C@@H](O)[C@H]3[C@@]4(C)CC[C@@H](O)[C@@H](C)[C@@H]4CC[C@@]32C)/C1=C(\CCC=C(C)C)C(=O)O
inactive: outcome (NIH3T3) | Potency (C33A) | Potency (CAOV3) | Potency (CASKI) | Potency (Es-2) | Potency (HeLa) | Potency (Hek293T) | Potency (JEG-3) | Potency (OV90) | Potency (PA-1) | Potency (SKOV3) | Potency (Tov-21-G) | Potency (Tov112D) | activity, negative = cell killing [1, 3] -17.2% | activity, negative = cell killing [1, 4] 1.56% | activity, negative = cell killing [1, 5] -26.3%

C[C@H](O)[C@H](O)[C@H]1CNc2nc(N)[nH]c(=O)c2N1
inactive: outcome (NIH3T3) | Potency (C33A) | Potency (CAOV3) | Potency (CASKI) | Potency (Es-2) | Potency (HeLa) | Potency (Hek293T) | Potency (JEG-3) | Potency (OV90) | Potency (PA-1) | Potency (SKOV3) | Potency (Tov-21-G) | Potency (Tov112D) | activity, negative = cell killing [1, 3] -2.46% | activity, negative = cell killing [1, 4] 16.1% | activity, negative = cell killing [1, 6] -18.9% | activity, negative = cell killing [1, 5] 11.1% | Potency (astro)

CC(C(=O)O)c1ccc(C(=O)c2cccs2)cc1 (stereo not given)
inactive: Potency (C33A) | Potency (CAOV3) | Potency (CASKI) | Potency (Es-2) | Potency (HeLa) | Potency (Hek293T) | Potency (JEG-3) | Potency (OV90) | Potency (PA-1) | Potency (SKOV3) | Potency (Tov-21-G) | Potency (Tov112D) | activity, negative = cell killing ([1]; at 20 µM (top of the series), tumour line C) 9.23% | activity, negative = cell killing ([1]; at 21.2 µM (top of the series), tumour line B) -14.5% | activity, negative = cell killing ([1]; at 21.2 µM (top of the series), tumour line D) -0.88% | activity, negative = cell killing ([1]; at 21.3 µM (top of the series), tumour line A) -13% | Potency (astro)

COc1cc(/C=C/C(=O)CC(=O)/C=C/c2ccc(O)c(OC)c2)ccc1O
inactive: activity, negative = cell killing [1, 3] -25.8% | activity, negative = cell killing [1, 4] -25.7% | activity, negative = cell killing [1, 5] -20.1%
active: Potency ([1]; tumour line A) 12.6 µM

N#C/C(=C\c1ccc(-c2cc(Cl)ccc2Cl)o1)C(=O)Nc1cccc2ncccc12
inactive: activity change, negative = inhibition ([2]; Viability) -18.8%

CC[C@H]1OC(=O)[C@H](C)[C@@H](O[C@H]2C[C@@](C)(OC)[C@@H](O)[C@H](C)O2)[C@H](C)[C@@H](O[C@@H]2O[C@H](C)C[C@H](N(C)C)[C@H]2O)[C@](C)(O)C[C@@H](C)C(=O)[C@H](C)[C@@H](O)[C@]1(C)O
inactive: activity, negative = cell killing [1, 3] -22.6% and -12% | activity, negative = cell killing [1, 4] -9.85% and -27.5% | activity, negative = cell killing [1, 5] -1.15% and -24.2% | Potency (astro)

O=S(=O)(c1cccc2c(I)cccc12)N1CCCNCC1
inactive: activity change, negative = inhibition ([2]; HiBiT) -4.28% | activity change, negative = inhibition ([2]; Viability) -12.4%

O=C(O)/C=C/C(O)c1ccc(Cl)cc1 (stereo not given)
inactive: activity, negative = cell killing [1, 3] 1.63% | activity, negative = cell killing [1, 4] 7.64% | activity, negative = cell killing [1, 6] -31.6% | activity, negative = cell killing [1, 5] 1.95% | Potency (astro)

Cc1ccc(S(=O)(=O)/C=C/C#N)cc1
active: Potency ([2]; HiBiT) 5.57 µM | Potency ([2]; Viability) 17.6 µM

O=[N+]([O-])c1ccc2c(c1)S(=O)(=O)C=C2
active: Potency ([2]; HiBiT) 1.76 µM

C[S+](CC[C@H](N)C(=O)O)C[C@H]1O[C@@H](n2cnc3c(N)ncnc32)[C@H](O)[C@@H]1O (stereo not given in full)
inactive: activity, negative = cell killing [1, 3] 4.03% and -13.3% | activity, negative = cell killing [1, 4] -4.97% and -8.65% | activity, negative = cell killing [1, 5] -29.2% and -23.1%
active: Potency ([1]; tumour line A) 7.08 µM

Cc1nc2ccccc2n1Cc1ccc(Cl)cc1
active: Potency (OV90) 8.91 µM | Potency (SKOV3) 3.98 µM
inactive: Potency (CAOV3) | Potency (HeLa) | Potency (JEG-3) | Potency (Tov-21-G) | Potency (Tov112D)

CN1[C@@H](CC(=O)c2ccccc2)CCC[C@H]1C[C@H](O)c1ccccc1
active: Potency ([1]; tumour line A) 10 µM
inactive: activity, negative = cell killing [1, 3] -7.77% | activity, negative = cell killing [1, 4] -23.7% | activity, negative = cell killing [1, 5] 11.9%

CCN(CC)CCCCNc1ncc2cc(-c3c(Cl)cccc3Cl)c(NC(=O)NC(C)(C)C)nc2n1
inactive: Potency (JEG-3)
active: Potency (OV90) 7.94 µM | Potency (PA-1) 0.631 µM

CC(=O)[C@]1(O)Cc2c(O)c3c(c(O)c2[C@@H](O[C@H]2C[C@H](N)[C@H](O)[C@H](C)O2)C1)C(=O)c1c(O)cccc1C3=O
active: Potency (astro) 501 nM and 562 nM

OCC1O[C@H]([S-])[C@H](O)[C@@H](O)[C@@H]1O.[Au+] (stereo not given in full)
inactive: activity change, negative = inhibition ([2]; Viability) -5.66%

Cc1onc(-c2c(F)cccc2Cl)c1C(=O)N[C@@H]1C(=O)N2[C@@H]1SC(C)(C)[C@@H]2C(=O)O
inactive: Potency (CAOV3) | Potency (CASKI) | Potency (Es-2) | Potency (HeLa) | Potency (Hek293T) | Potency (JEG-3) | Potency (OV90) | Potency (PA-1) | Potency (SKOV3) | Potency (Tov-21-G) | Potency (Tov112D) | activity, negative = cell killing [1, 3] -10.7% and -14.2% | activity, negative = cell killing [1, 4] 14.3% and -22.2% | activity, negative = cell killing [1, 6] -14.1% and -18% | activity, negative = cell killing [1, 5] 9.01% and 7.31%
